# The supplement of paper PMC4022240
# ± gives the standard deviation.
# T1: HaloTag-ATRX ADD domain (163-292)
# T1 chain: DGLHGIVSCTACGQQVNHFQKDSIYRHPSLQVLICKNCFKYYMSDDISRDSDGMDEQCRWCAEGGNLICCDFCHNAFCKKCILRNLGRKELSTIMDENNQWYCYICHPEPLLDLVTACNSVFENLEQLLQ
# What was measured:
# Test in all cases: peptide microarray binding signal (635 nm), min-max normalized on array (fraction of array maximum); higher = stronger binding
# Conditions in all cases: peptide region: H3 1-13
# [1] = biological target: T1, HaloTag-ATRX ADD domain (163-292)
# Experimental: (§1)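 Histone 13-mer peptides were synthesized as cellulose conjugates with a C-terminal 20-atom PEG linker and printed in triplicate on nitrocellulose. The sequence given is the unmodified backbone; PTMs (Kme1/2/3, Kac, Sph/Tph, Rme/Rme2a/Rme2s, Rcit) are listed in the label and the 'peptide modifications' condition. Slides were probed at 4 °C for 1 h with biotin-labelled (HQ)5-HaloTag reader fusions (ATRX-ADD, ING2-PHD) then streptavidin-Alexa647, or with rabbit histone antibodies then anti-rabbit Alexa647. The mean 635 nm signal of the triplicate spots was scaled 0-1 between the lowest and highest values on each array.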
# [2] = biological target: HaloTag-ING2 PHD (mouse Ing2 200-280)
# Experimental: as §1
# [3] = biological target: anti-H3K4me3 antibody ab8580
# Experimental: as §1
# [4] = biological target: anti-H3K9me3 antibody ab8898
# Experimental: as §1
# [5] = peptide modifications: H3R8me2a H3K9me3, binder concentration: 1:2,000 dilution
# [6] = peptide modifications: H3R8me2a H3K9me3, binder concentration: 1:10,000 dilution
# [7] = peptide modifications: H3R8me2s H3K9me1, binder concentration: 1:2,000 dilution
# [8] = peptide modifications: H3R8me2s H3K9me1, binder concentration: 1:10,000 dilution
# [9] = peptide modifications: H3R8me2a, binder concentration: 1:2,000 dilution
# [10] = peptide modifications: H3R8me2a, binder concentration: 1:10,000 dilution
# [11] = peptide modifications: H3T3ph H3K4ac, binder concentration: 1:2,000 dilution
# [12] = peptide modifications: H3T3ph H3K4ac, binder concentration: 1:10,000 dilution
# [13] = peptide modifications: H3R8me2s H3K9ac, binder concentration: 1:2,000 dilution
# [14] = peptide modifications: H3R8me2s, binder concentration: 1:2,000 dilution
# [15] = peptide modifications: H3R8me2s, binder concentration: 1:10,000 dilution
# [16] = peptide modifications: H3R8me2s H3K9me2, binder concentration: 1:2,000 dilution
# [17] = peptide modifications: H3R8me2s H3K9me2, binder concentration: 1:10,000 dilution
# [18] = peptide modifications: H3S10ph, binder concentration: 1:2,000 dilution
# [19] = peptide modifications: H3S10ph, binder concentration: 1:10,000 dilution
# [20] = peptide modifications: H3R8me2s H3K9me3, binder concentration: 1:2,000 dilution
# [21] = peptide modifications: H3R8me2s H3K9me3, binder concentration: 1:10,000 dilution
# [22] = peptide modifications: H3T3ph H3K4me1, binder concentration: 1:2,000 dilution
# [23] = peptide modifications: H3T3ph H3K4me1, binder concentration: 1:10,000 dilution
binder,measurement,setting,value
ARTKQTARKSTGG [H3 1-13 A R T K Q T A Rme2a Kme3 S T G G],peptide microarray binding signal,"[1]; peptide modifications: H3R8me2a H3K9me3, binder concentration: 50 nM",0.955 ± 0.067
same,peptide microarray binding signal,"[1]; peptide modifications: H3R8me2a H3K9me3, binder concentration: 500 nM",0.905 ± 0.038
same,peptide microarray binding signal,"[2]; peptide modifications: H3R8me2a H3K9me3, binder concentration: 10 nM",0.126 ± 0.042
same,peptide microarray binding signal,"[2]; peptide modifications: H3R8me2a H3K9me3, binder concentration: 100 nM",0.201 ± 0.059
same,peptide microarray binding signal,[3]; [5],0.0701 ± 0.02
same,peptide microarray binding signal,[3]; [6],0.0416 ± 0.019
same,peptide microarray binding signal,[4]; [5],0.458 ± 0.13
same,peptide microarray binding signal,[4]; [6],0.309 ± 0.082
ARTKQTARKSTGG [H3 1-13 A R T K Q T A Rme2s Kme S T G G],peptide microarray binding signal,"[1]; peptide modifications: H3R8me2s H3K9me1, binder concentration: 50 nM",0.0145 ± 0.00064
same,peptide microarray binding signal,"[1]; peptide modifications: H3R8me2s H3K9me1, binder concentration: 500 nM",0.0339 ± 0.0019
same,peptide microarray binding signal,"[2]; peptide modifications: H3R8me2s H3K9me1, binder concentration: 10 nM",0.0365 ± 0.0046
same,peptide microarray binding signal,"[2]; peptide modifications: H3R8me2s H3K9me1, binder concentration: 100 nM",0.0547 ± 0.007
same,peptide microarray binding signal,[3]; [7],0.0103 ± 0.0015
same,peptide microarray binding signal,[3]; [8],0.0069 ± 0.0003
same,peptide microarray binding signal,[4]; [7],0.00578 ± 0.0013
same,peptide microarray binding signal,[4]; [8],0.00588 ± 0.00043
ARTKQTARKSTGG [H3 1-13 A R T K Q T A Rme2a K S T G G],peptide microarray binding signal,"[1]; peptide modifications: H3R8me2a, binder concentration: 50 nM",0.00959 ± 0.00045
same,peptide microarray binding signal,"[1]; peptide modifications: H3R8me2a, binder concentration: 500 nM",0.0248 ± 0.0019
same,peptide microarray binding signal,"[2]; peptide modifications: H3R8me2a, binder concentration: 10 nM",0.00812 ± 0.00091
same,peptide microarray binding signal,"[2]; peptide modifications: H3R8me2a, binder concentration: 100 nM",0.0181 ± 0.0056
same,peptide microarray binding signal,[3]; [9],0.00191 ± 0.00018
same,peptide microarray binding signal,[3]; [10],0.000799 ± 2.2e-05
same,peptide microarray binding signal,[4]; [9],0.000951 ± 7e-05
same,peptide microarray binding signal,[4]; [10],0.000634 ± 1.2e-05
ARTKQTARKSTGG [H3 1-13 A R Tph Kac Q T A R K S T G G],peptide microarray binding signal,"[1]; peptide modifications: H3T3ph H3K4ac, binder concentration: 50 nM",0.00699 ± 0.00027
same,peptide microarray binding signal,"[1]; peptide modifications: H3T3ph H3K4ac, binder concentration: 500 nM",0.0189 ± 0.0052
same,peptide microarray binding signal,"[2]; peptide modifications: H3T3ph H3K4ac, binder concentration: 10 nM",0.01 ± 0.0027
same,peptide microarray binding signal,"[2]; peptide modifications: H3T3ph H3K4ac, binder concentration: 100 nM",0.024 ± 0.0049
same,peptide microarray binding signal,[3]; [11],0.00177 ± 0.0002
same,peptide microarray binding signal,[3]; [12],0.00325 ± 0.0004
same,peptide microarray binding signal,[4]; [11],0.00104 ± 0.00017
same,peptide microarray binding signal,[4]; [12],0.00156 ± 0.00017
ARTKQTARKSTGG [H3 1-13 A R T K Q T A Rme2s Kac S T G G],peptide microarray binding signal,"[1]; peptide modifications: H3R8me2s H3K9ac, binder concentration: 500 nM",0.0059 ± 0.0002
same,peptide microarray binding signal,"[2]; peptide modifications: H3R8me2s H3K9ac, binder concentration: 100 nM",0.00574 ± 0.00031
same,peptide microarray binding signal,[3]; [13],0.00142 ± 6.5e-05
same,peptide microarray binding signal,[4]; [13],0.00243 ± 0.00046
ARTKQTARKSTGG [H3 1-13 A R T K Q T A Rme2s K S T G G],peptide microarray binding signal,"[1]; peptide modifications: H3R8me2s, binder concentration: 50 nM",0.007899 ± 6.4e-05
same,peptide microarray binding signal,"[1]; peptide modifications: H3R8me2s, binder concentration: 500 nM",0.0258 ± 0.00046
same,peptide microarray binding signal,"[2]; peptide modifications: H3R8me2s, binder concentration: 10 nM",0.0129 ± 0.00049
same,peptide microarray binding signal,"[2]; peptide modifications: H3R8me2s, binder concentration: 100 nM",0.0364 ± 0.027
same,peptide microarray binding signal,[3]; [14],0.00759 ± 0.0043
same,peptide microarray binding signal,[3]; [15],0.00302 ± 0.00087
same,peptide microarray binding signal,[4]; [14],0.0037 ± 0.00057
same,peptide microarray binding signal,[4]; [15],0.00254 ± 0.00038
ARTKQTARKSTGG [H3 1-13 A R T K Q T A Rme2s Kme2 S T G G],peptide microarray binding signal,"[1]; peptide modifications: H3R8me2s H3K9me2, binder concentration: 50 nM",0.0108 ± 0.00034
same,peptide microarray binding signal,"[1]; peptide modifications: H3R8me2s H3K9me2, binder concentration: 500 nM",0.0202 ± 0.00096
same,peptide microarray binding signal,"[2]; peptide modifications: H3R8me2s H3K9me2, binder concentration: 10 nM",0.0292 ± 0.0027
same,peptide microarray binding signal,"[2]; peptide modifications: H3R8me2s H3K9me2, binder concentration: 100 nM",0.049 ± 0.0084
same,peptide microarray binding signal,[3]; [16],0.00447 ± 0.00012
same,peptide microarray binding signal,[3]; [17],0.00451 ± 0.00027
same,peptide microarray binding signal,[4]; [16],0.00805 ± 0.0035
same,peptide microarray binding signal,[4]; [17],0.0049 ± 0.00019
ARTKQTARKSTGG [H3 1-13 A R T K Q T A R K Sph T G G],peptide microarray binding signal,"[1]; peptide modifications: H3S10ph, binder concentration: 50 nM",0.00508 ± 8.1e-05
same,peptide microarray binding signal,"[1]; peptide modifications: H3S10ph, binder concentration: 500 nM",0.013 ± 0.00036
same,peptide microarray binding signal,"[2]; peptide modifications: H3S10ph, binder concentration: 10 nM",0.00233 ± 2.7e-05
same,peptide microarray binding signal,"[2]; peptide modifications: H3S10ph, binder concentration: 100 nM",0.0243 ± 0.00098
same,peptide microarray binding signal,[3]; [18],0.000321 ± 3.3e-06
same,peptide microarray binding signal,[3]; [19],0.000514 ± 5.5e-06
same,peptide microarray binding signal,[4]; [18],0.000362 ± 1.3e-05
same,peptide microarray binding signal,[4]; [19],0.000288
ARTKQTARKSTGG [H3 1-13 A R T K Q T A Rme2s Kme3 S T G G],peptide microarray binding signal,"[1]; peptide modifications: H3R8me2s H3K9me3, binder concentration: 50 nM",0.0211 ± 0.0011
same,peptide microarray binding signal,"[1]; peptide modifications: H3R8me2s H3K9me3, binder concentration: 500 nM",0.0455 ± 0.0027
same,peptide microarray binding signal,"[2]; peptide modifications: H3R8me2s H3K9me3, binder concentration: 10 nM",0.0394 ± 0.0041
same,peptide microarray binding signal,"[2]; peptide modifications: H3R8me2s H3K9me3, binder concentration: 100 nM",0.0568 ± 0.0048
same,peptide microarray binding signal,[3]; [20],0.0739 ± 0.0089
same,peptide microarray binding signal,[3]; [21],0.0587 ± 0.011
same,peptide microarray binding signal,[4]; [20],0.468 ± 0.023
same,peptide microarray binding signal,[4]; [21],0.396 ± 0.02
ARTKQTARKSTGG [H3 1-13 A R Tph Kme Q T A R K S T G G],peptide microarray binding signal,"[1]; peptide modifications: H3T3ph H3K4me1, binder concentration: 50 nM",0.00492 ± 0.00024
same,peptide microarray binding signal,"[1]; peptide modifications: H3T3ph H3K4me1, binder concentration: 500 nM",0.0238 ± 0.013
same,peptide microarray binding signal,"[2]; peptide modifications: H3T3ph H3K4me1, binder concentration: 10 nM",0.00376 ± 0.00014
same,peptide microarray binding signal,"[2]; peptide modifications: H3T3ph H3K4me1, binder concentration: 100 nM",0.021 ± 0.002
same,peptide microarray binding signal,[3]; [22],0.021 ± 0.0064
same,peptide microarray binding signal,[3]; [23],0.00765 ± 0.0012
same,peptide microarray binding signal,[4]; [22],0.00298 ± 0.00034
same,peptide microarray binding signal,[4]; [23],0.0015 ± 5.1e-05
